Test results taken from PubChem BioAssay AID1159580 (chemical genetic matrix, 2015).
The campaign covered roughly 5,500 compounds. About 2,000 (36%) were called active. Roughly 18% stayed inconclusive and do not appear here. Rule as the data show it: active = normalized growth mostly below about 0.91 (no sharp cut-off); inconclusive = no clear call, values can overlap the other calls; inactive = mostly above about 0.92. Some of the results follow.

Assay: chemical genetic growth profiling, strain panel (AID 1159580);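 also: tested at 20 µM; growth read once vehicle control cultures reached saturation at 30 °C; 1 = growth at the plate median or of vehicle wells; lower values mean less growth of the strain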
Conditions: growth OD

Measured: normalized growth

CC(NCCc1ccc(O)cc1)C(O)c1ccc(O)cc1 (centres undefined)
inactive: S. cerevisiae deletion strains, locus YJR043C, strain POL32, hits give low values 0.992 | S. cerevisiae deletion strains, locus YJR066W, strain TOR1, hits give low values 0.948 | S. cerevisiae deletion strains, locus YKL009W, strain mrt4, hits give low values 0.977 | S. cerevisiae deletion strains, locus YKL068W, hits give low values 0.985 | S. cerevisiae deletion strains, locus YKL085W, strain MDH1 (second series), hits give low values 0.984 | S. cerevisiae deletion strains, locus YKL085W, strain MDH1, hits give low values 0.984 | S. cerevisiae deletion strains, locus YKL160W, strain elf1, hits give low values 0.966 | S. cerevisiae deletion strains, locus YKL190W, strain CNB1, hits give low values 0.998 | S. cerevisiae deletion strains, locus YKR001C, strain vps1, hits give low values 0.987 | S. cerevisiae deletion strains, locus YKR026C, strain gcn3, hits give low values 0.985 | S. cerevisiae deletion strains, locus YKR091W, strain srl3, hits give low values 0.985 | S. cerevisiae deletion strains, locus YLL001W, strain dnm1, hits give low values 0.981 | S. cerevisiae deletion strains, locus YLL026W, hits give low values 0.999 | S. cerevisiae deletion strains, locus YLL041C, strain sdh2, hits give low values 0.983 | S. cerevisiae deletion strains, locus YLR027C, strain aat2, hits give low values 0.983 | S. cerevisiae deletion strains, locus YLR039C, strain RIC1, hits give low values 1.02 | S. cerevisiae deletion strains, locus YLR058C, strain SHM2, hits give low values 0.988 | S. cerevisiae deletion strains, locus YLR102C, strain apc9, hits give low values 0.98 | S. cerevisiae deletion strains, locus YLR113W, strain HOG1, hits give low values 1.01 | S. cerevisiae deletion strains, locus YLR221C, strain rsa3, hits give low values 1.03 | S. cerevisiae deletion strains, locus YLR258W, strain gsy2, hits give low values 0.954 | S. cerevisiae deletion strains, locus YLR262C, strain YPT6 (second series), hits give low values 0.993 | S. cerevisiae deletion strains, locus YLR262C, strain YPT6, hits give low values 0.977 | S. cerevisiae deletion strains, locus YLR268W, strain sec22, hits give low values 0.975 | S. cerevisiae deletion strains, locus YLR320W, strain mms22, hits give low values 0.987 | S. cerevisiae deletion strains, locus YLR330W, strain CHS5, hits give low values 0.987 | S. cerevisiae deletion strains, locus YLR342W, strain FKS1 (second series), hits give low values 0.984 | S. cerevisiae deletion strains, locus YLR342W, strain FKS1, hits give low values 0.974 | S. cerevisiae deletion strains, locus YLR357W, strain rsc2, hits give low values 0.916 | S. cerevisiae deletion strains, locus YLR370C, strain arc18, hits give low values 0.95 | S. cerevisiae deletion strains, locus YLR371W, strain rom2, hits give low values 0.975 | S. cerevisiae deletion strains, locus YLR384C, strain iki3, hits give low values 0.975 | S. cerevisiae deletion strains, locus YLR418C, strain cdc73, hits give low values 0.969 | S. cerevisiae deletion strains, locus YML016C, strain PPZ1, hits give low values 0.986 | S. cerevisiae deletion strains, locus YML032C, strain rad52, hits give low values 0.976 | S. cerevisiae deletion strains, locus YML120C, strain ndi1, hits give low values 1.02 | S. cerevisiae deletion strains, locus YML124C, strain tub3, hits give low values 0.99 | S. cerevisiae deletion strains, locus YMR058W, strain fet3, hits give low values 0.988 | S. cerevisiae deletion strains, locus YMR078C, strain ctf18, hits give low values 0.986 | S. cerevisiae deletion strains, locus YMR125W, strain sto1, hits give low values 0.98 | S. cerevisiae deletion strains, locus YMR129W, hits give low values 1.01 | S. cerevisiae deletion strains, locus YMR205C, strain PFK2, hits give low values 1 | S. cerevisiae deletion strains, locus YMR223W, strain ubp8, hits give low values 0.976 | S. cerevisiae deletion strains, locus YMR231W, strain pep5, hits give low values 0.997 | S. cerevisiae deletion strains, locus YMR307W, strain GAS1, hits give low values 0.891 | S. cerevisiae deletion strains, locus YNL067W, strain RPL9B, hits give low values 1.01 | S. cerevisiae deletion strains, locus YNL071W, strain lat1, hits give low values 0.993 | S. cerevisiae deletion strains, locus YNL128W, strain TEP1, hits give low values 0.962 | S. cerevisiae deletion strains, locus YNL183C, strain NPR1, hits give low values 0.959 | S. cerevisiae deletion strains, locus YNL209W, strain ssb2, hits give low values 0.961 | S. cerevisiae deletion strains, locus YNL233W, strain BNI4, hits give low values 1 | S. cerevisiae deletion strains, locus YNL248C, strain rpa49, hits give low values 0.921 | S. cerevisiae deletion strains, locus YNL250W, strain rad50, hits give low values 0.974 | S. cerevisiae deletion strains, locus YNL271C, strain bni1, hits give low values 0.973 | S. cerevisiae deletion strains, locus YNL298W, strain CLA4, hits give low values 0.981 | S. cerevisiae deletion strains, locus YNL307C, strain MCK1, hits give low values 0.987 | S. cerevisiae deletion strains, locus YNL322C, strain KRE1 (second series), hits give low values 0.985 | S. cerevisiae deletion strains, locus YNR049C, strain mso1, hits give low values 0.977 | S. cerevisiae deletion strains, locus YNR052C, strain pop2, hits give low values 0.985 | S. cerevisiae deletion strains, locus YOL006C, strain TOP1, hits give low values 1.02 | S. cerevisiae deletion strains, locus YOL012C, strain htz1 0.994 | S. cerevisiae deletion strains, locus YOL147C, strain pex11, hits give low values 0.983 | S. cerevisiae deletion strains, locus YOR001W, strain rrp6, hits give low values 1.03 | S. cerevisiae deletion strains, locus YOR061W, strain CKA2, hits give low values 0.984 | S. cerevisiae deletion strains, locus YOR069W, strain VPS5, hits give low values 0.99 | S. cerevisiae deletion strains, locus YOR070C, strain gyp1, hits give low values 0.976 | S. cerevisiae deletion strains, locus YOR080W, strain dia2, hits give low values 0.977 | S. cerevisiae deletion strains, locus YOR083W, strain WHI5, hits give low values 0.935 | S. cerevisiae deletion strains, locus YOR106W, strain vam3, hits give low values 0.99 | S. cerevisiae deletion strains, locus YOR136W, strain idh2, hits give low values 0.993 | S. cerevisiae deletion strains, locus YOR144C, strain elg1, hits give low values 0.987 | S. cerevisiae deletion strains, locus YOR184W, strain ser1, hits give low values 0.978 | S. cerevisiae deletion strains, locus YOR231W, strain MKK1, hits give low values 1 | S. cerevisiae deletion strains, locus YOR265W, strain rbl2, hits give low values 0.985 | S. cerevisiae deletion strains, locus YOR270C, strain vph1, hits give low values 1.01 | S. cerevisiae deletion strains, locus YOR290C, strain snf2, hits give low values 0.912 | S. cerevisiae deletion strains, locus YOR316C, strain cot1, hits give low values 0.984 | S. cerevisiae deletion strains, locus YPL051W, strain arl3, hits give low values 0.978 | S. cerevisiae deletion strains, locus YPL078C, strain atp4, hits give low values 0.946 | S. cerevisiae deletion strains, locus YPL106C, strain sse1, hits give low values 0.969 | S. cerevisiae deletion strains, locus YPL240C, strain hsp82, hits give low values 0.995 | S. cerevisiae deletion strains, locus YPL241C, strain CIN2, hits give low values 0.992 | S. cerevisiae deletion strains, locus YPL256C, strain CLN2, hits give low values 1.01 | S. cerevisiae deletion strains, locus YPR119W, strain clb2, hits give low values 0.986 | S. cerevisiae deletion strains, locus YPR141C, strain kar3, hits give low values 0.969 | S. cerevisiae deletion strains, locus YPR163C, strain tif3, hits give low values 0.982 | S. cerevisiae deletion strains, locus YPR167C, strain met16, hits give low values 0.972 | S. cerevisiae deletion strains, strain wtn01, hits give low values 0.976 | S. cerevisiae strains, strain wild type, hits give low values 0.989
